Values joined by “and” are separate entries in the source; they are usually repeats but may differ in a detail not shown here. Equal entries are not always repeated. Records with an inconclusive call do not appear. The source holds several records for some structures; these can differ, active in one and inactive in another. Active and inactive are the calls of the source. Calls follow the shape of the dose curve; as a rule, active = well fitted inhibition curve with a large enough effect; inconclusive = small, poorly fitted or top-dose-only effect; inactive = flat fitted curve, though single readings scatter.

Common to all, as to test: qHTS profiling for inhibitors of Plasmodium falciparum proliferation (AID 504749); also: nearly all actives have a fitted effect of over 60% in size
What all share (details): P. falciparum in erythrocytes, SYBR Green DNA, 72 h; series mostly up to 28.7 µM
(In general: Quantitative high-throughput screening tests each substance at several concentrations.)

In assay [1] the test system is CP250. The method in brief: (§1)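 Readout was DNA-dye fluorescence from lysed cultures, ex 485/em 535 nm. Parasitized red cells had grown 72 h with compound; data scaled between 0.29 uM artemisinin and DMSO wells and corrected using vehicle-only plates.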
The test system of assay [2] is CP252. In a few lines:
as §1

The subject of assay [3] is CP256. In a few lines: as §1
In assay [4] the test system is CP260. The method in brief:
as §1

Assay [5] deals with CP262. In a few lines:
as §1

For assay [6], the system named is CP265. In a few lines:
as §1

The test system of assay [7] is CP266. The method in brief:
as §1

Assay [8] deals with CP268. The method in brief:
as §1

Assay [9] relates to CP269. The method in brief: as §1
For assay [10], the system named is CP286. In a few lines:
as §1

The test system of assay [11] is CP291. The method in brief:
as §1

The subject of assay [12] is CP297. The method in brief: as §1
The test system of assay [13] is CP305. The method in brief: as §1
Assay [14] concerns CP315. In a few lines: as §1
Assay [15] relates to CP325. In a few lines:
as §1

Assay [16] concerns CP329. The method in brief:
as §1

Assay [17] relates to DFO2036. The method in brief: as §1
In assay [18] the test system is DIV14. The method in brief:
as §1

Assay [19] deals with DIV17. The method in brief: as §1
Assay [20] has as its system CP335. The method in brief:
as §1
Potency is read from the fitted curve at half-maximal effect.

In the case of `CC(C)Nc1ccc(Nc2ccccc2)cc1`, the Potency was 5.01 µM (active) in assay [1]; 7.08 µM (active) in assay [2]; 7.94 µM (active) in assay [3]; 5.62 µM (active) in [4]; 4.78 µM (active) in assay [5]; 11.2 µM (active) in assay [6]. Further, the Potency in assay [7] is 8.49 µM (active); in assay [8], 10.7 µM (active); in assay [9], 6.75 µM (active); in assay [10], 8.91 µM (active); in assay [11], 15.1 µM (active); in [12], 4.78 µM (active). In addition, the Potency in assay [13] was 13.5 µM (active); in assay [14], 4.78 µM (active); in [15], 6.01 µM (active); in assay [16] it was 6.01 µM (active); in assay [17], 5.01 µM (active); in [18], 12 µM (active). Further, the Potency in [19] is 13.5 µM (active).
On to `O=C/C=C/c1ccccc1`, for which the Potency result in assay [1], in assay [2], in [3], in assay [4], in assay [5] and in assay [6] was “inactive” each time. Moreover, the Potency result in assay [7], in assay [8], in [9], in assay [10], in assay [11] and in assay [12] was “inactive” throughout. The Potency result in assay [13], in assay [14], in [15], in assay [16], in [17] and in assay [18] was “inactive” throughout. Also, the Potency result in [19] is “inactive”.
As to `O=c1[nH]cc(N(CCCl)CCCl)c(=O)[nH]1`, the Potency result in assay [1], in assay [2], in assay [3], in assay [4], in [5] and in [6] was “inactive” throughout. Further, the Potency entry in [7], in assay [8], in [9], in assay [10], in [11] and in [12] was “inactive” each time. The Potency result in assay [13], in assay [14], in [16], in assay [20], in assay [17] and in assay [18] was “inactive” in each case. The Potency result in assay [19] is “inactive”.
Consider `CC(C)(C)c1cc(O)ccc1O`, for which the Potency in assay [1] was 7.94 µM (active); in assay [2] it was 8.91 µM (active) and inactive; in assay [3], 11.2 µM (active); in [4], 6.31 µM (active); in assay [5], 12 µM (active) and inactive; in assay [6] it was 11.2 µM (active) and 12.6 µM (active). In addition, the Potency is 13.5 µM (active) in [9]; 3.98 µM (active) in [10]; 15.1 µM (active) in [11]; 12 µM (active) in assay [12]; 13.5 µM (active) in assay [13]; 5.36 µM (active) in [20]. Besides, the Potency is 8.91 µM (active) in assay [17]; 6.01 µM (active) and 12 µM (active) in assay [18]; 5.36 µM (active) in assay [19]. Also, the Potency result in [7], in assay [14] and in assay [16] was “inactive” in each case.
As to `c1ccc2sc(SNC3CCCCC3)nc2c1`, the Potency result in assay [1], in [2], in [3], in [4], in assay [5] and in assay [6] was “inactive” throughout. Further, the Potency result in assay [7], in [8], in assay [9], in assay [10], in assay [11] and in assay [12] was “inactive” each time. Moreover, the Potency result in assay [13], in [14], in [15], in assay [16], in assay [20] and in assay [17] was “inactive” each time. The Potency result in assay [18] and in assay [19] was “inactive” in each case.
Consider `CN1c2ccccc2C(NCCCCCCC(=O)O)c2ccc(Cl)cc2S1(=O)=O` (configuration not stated), for which the Potency entry in [1], in assay [2], in assay [3], in [4], in assay [5] and in [6] was “inactive” throughout. For the same compound, the Potency result in assay [7], in [8], in [9], in assay [10], in assay [11] and in assay [12] was “inactive” throughout. In addition, the Potency result in assay [13], in assay [14], in assay [15], in assay [16], in assay [20] and in assay [17] was “inactive” in each case. Moreover, the Potency entry in assay [18] and in assay [19] was “inactive” each time.
Regarding `O[C@H]1[C@H]2[C@H](O)CCCN2C[C@H]1O`, the Potency result in assay [1], in [2], in assay [3], in [4], in assay [5] and in [6] was “inactive” each time. Besides, the Potency result in assay [7], in assay [8], in assay [9], in assay [10], in assay [11] and in assay [12] was “inactive” each time. Besides, the Potency result in assay [13], in assay [14], in [15], in assay [16], in assay [20] and in assay [17] was “inactive” throughout. In addition, the Potency result in assay [18] and in assay [19] was “inactive” throughout.
With `ClC(Cl)(Cl)Cl`, the Potency result in assay [1], in assay [2], in assay [3], in [4], in assay [5] and in [6] was “inactive” in each case. Also, the Potency entry in assay [7], in [8], in [9], in assay [10], in assay [11] and in assay [12] was “inactive” in each case. The Potency entry in assay [13], in assay [14], in [15], in assay [16], in [20] and in assay [17] was “inactive” each time. The Potency entry in [18] and in assay [19] was “inactive” each time.
Take `C#CC(C)(O)CC` (configuration not stated): the Potency result in assay [1], in assay [2], in [3], in assay [4], in assay [5] and in [6] was “inactive” in each case. Further, the Potency result in assay [7], in [8], in assay [9], in [10], in assay [11] and in assay [12] was “inactive” throughout. Moreover, the Potency result in assay [13], in assay [14], in assay [15], in [16], in assay [20] and in assay [17] was “inactive” each time. The Potency entry in assay [18] and in assay [19] was “inactive” in each case.
`O=C(NCNC(=O)NC1C(=O)NC(=O)N1CO)NC1C(=O)NC(=O)N1CO` (configuration not stated): the Potency entry in assay [1], in assay [2], in assay [3], in assay [4], in [5] and in [6] was “inactive” each time. Moreover, the Potency entry in assay [7], in [9], in assay [10], in assay [11], in [12] and in [13] was “inactive” each time. For the same compound, the Potency result in assay [14], in assay [15], in [16], in assay [20], in assay [17] and in assay [18] was “inactive” in each case. Also, in [19], the Potency entry was “inactive”.
In the case of `O=C1CC[C@@]2(O)C3Cc4ccc(O)c5c4C2(CCN3CC2CC2)[C@H]1O5` (some centres not stated), the Potency entry in [1], in assay [2], in [3], in assay [4], in assay [5] and in [6] was “inactive” throughout. Also, the Potency result in [7], in assay [8], in assay [9], in assay [10], in assay [11] and in assay [12] was “inactive” throughout. Moreover, the Potency result in [13], in [14], in [15], in [16], in [17] and in [18] was “inactive” in each case. In assay [19], the Potency entry is “inactive”.
For `CCCCCl`, the Potency result in assay [1], in [2], in assay [3], in [4], in assay [5] and in assay [6] was “inactive” throughout. Moreover, the Potency result in assay [7], in assay [8], in assay [9], in assay [10], in assay [11] and in assay [12] was “inactive” each time. Moreover, the Potency result in assay [13], in assay [14], in [15], in assay [16], in assay [20] and in assay [17] was “inactive” throughout. The Potency entry in [18] and in assay [19] was “inactive” throughout.
With `CCON=O`, the Potency entry in assay [1], in assay [2], in assay [3], in assay [4], in [5] and in assay [6] was “inactive” each time. Also, the Potency result in assay [7], in [8], in [9], in assay [10], in [11] and in assay [12] was “inactive” each time. Also, the Potency entry in assay [13], in [14], in assay [15], in [16], in assay [20] and in assay [17] was “inactive” in each case. Also, the Potency entry in assay [18] and in [19] was “inactive” in each case.
Consider `O=[N+]([O-])c1ccccc1`, for which the Potency result in assay [1], in assay [2], in assay [3], in [4], in [5] and in [6] was “inactive” throughout. For the same compound, the Potency entry in [7], in assay [8], in assay [9], in assay [10], in [11] and in assay [12] was “inactive” each time. Further, the Potency entry in assay [13], in [14], in assay [15], in assay [16], in assay [17] and in assay [18] was “inactive” each time. In addition, the Potency entry in assay [19] was “inactive”.

These data come from PubChem BioAssay (NCATS).
